Laboratory results taken from PubChem BioAssay AID602163 (The Scripps Research Institute Molecular Screening Center, 2012).
In all, about 360,000 compounds went through this assay and about 1,100 (0.31%) were called active. Rule as the data show it: active = activation above about 7.5%; inactive = the rest. The full list was thinned out, with actives kept by preference.

The compounds below were run on Methionine sulfoxide reductase A (Bos taurus) (assay: bovine MsrA enzyme activators, primary screen, biochemical, absorbance, HTS (AID 602163;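 also: 0% = vehicle and 100% = reference activator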)). Conditions: purified bovine MsrA, absorbance read-out; at 10.6 µM; stronger effect = higher value.

activation, inactive:
CCOC(=O)Cc1csc(NC(=O)CSc2nnc(-c3cccnc3)n2Cc2ccco2)n1 -2.57%
COc1ccc(/C=C/C2=CC(C)(C)NC(=S)N2)c(OC)c1 -3.37%
CCOCCCNCc1ccc(OCc2ccc(F)cc2)c(OC)c1 -0.52%
C/C=C/C(=O)OCC(=O)Nc1ccc(F)cc1Cl -7.53%
S=c1[nH]nc(Nc2ccccc2)s1 3.66%
Cc1nccn1CCCNC(=O)CC1C(=O)NCCN1Cc1ccc(Cl)c(F)c1 (stereo unspecified) -5.91%
CC(C)NC(=S)NN=C1CCCCCCCCCCC1 -2.24%
CN1CCN(c2ccc(CNS(=O)(=O)c3cccc(F)c3)cc2)CC1 -2.8%
Cc1[nH]c(C)c(S(=O)(=O)N2CCN(c3cccc(C(F)(F)F)c3)CC2)c1C(=O)N1CCCC1 -2.75%
COc1cc(C(=O)OCC(=O)NC23CC4CC(CC(C4)C2)C3)cc(OC)c1OC -1.08%
CCOC(=O)C1CCN(C(=O)C2CCN(S(=O)(=O)c3c(C)noc3C)CC2)CC1 -0.14%
Fc1ccccc1COc1ccccc1CNCc1ccncc1 -0.5%
Nc1ccc2[nH]c(=S)sc2c1 0.61%
Cc1cccc(NC(=O)Cn2c(=O)n(Cc3ccccc3)c(=O)c3c(C)c(C)sc32)c1 -2.33%
O=c1[nH]snc1-c1c(Cl)cccc1Cl -0.32%
CN(C(=O)c1cccc(NC(=O)Cc2ccc(NC(=O)C3CCCN(C(=O)C4CC4)C3)cc2)c1)C1CC1 (stereo unspecified) -5.02%
COC(=O)C1[C@H]2SC(C)(C)C(C(=O)OC)N2C(=O)N1Cc1nc2ccccc2s1 (stereo partly specified) -2.77%
COc1ccc(OC)c(NC(=O)COC(=O)Cc2ccsc2)c1 -3.82%
COc1ccc(C2=NN(C(=O)CSc3nc(=O)n4ccc(C)cc4n3)C(c3ccc(C)cc3)C2)cc1 (stereo unspecified) -4.23%
COC(=O)C1CCN(C(=O)COC(=O)c2cc(S(=O)(=O)N3CCOCC3)ccc2C)CC1 -0.23%
O=C(NCc1ccccc1)C1c2ccccc2OCC(=O)N1CCCN1CCOCC1 (stereo unspecified) -2.2%
CCc1cc2c(=O)n(-c3ccccc3)c(SCC(=O)O)nc2s1 -3.91%
CCn1c(=S)[nH]c2sc3c(c2c1=O)CCCCC3 1.11%
O=C(c1ccco1)N1CCN(C(=S)Nc2cc(F)cc(F)c2)CC1 -6.94%
C=CCN1C(=O)C2(OCCCO2)c2cccc(Cl)c21 -1.83%
CCOC(=O)c1cc(-c2sc(NC(=O)c3ccccc3)nc2C)n(CCO)n1 -3.15%
Cc1ccc(C(=O)COC(=O)CCN2C(=O)C3C4CC(C(Br)C4Br)C3C2=O)cc1 (stereo unspecified) -3.01%
COc1cc(C(=O)OCCCN2CCOCC2)cc(OC)c1OC -0.8%
O=C(CN1CCN(c2ccc(O)cc2)CC1)Nc1ccc(-c2ccccc2)cc1 -3.19%
COC(=O)c1ccc(NC(=O)CSc2nnc(Cc3cccn3C)n2-c2ccc(F)cc2)cc1 -0.87%
COCc1cccc(-c2csc(C(O)c3ccc(F)cc3)n2)c1 (stereo unspecified) -2.06%
COc1cc(NC(=O)COC(=O)c2cnc(C)cn2)c(C)cc1[N+](=O)[O-] -4.41%
CN1C(=O)c2ccccc2C(C(=O)NCCCN2CCCC2)C1c1c[nH]c2ccccc12 (stereo unspecified) -1.12%
COc1ccc(C(=O)OCC(=O)c2ccc(Cl)s2)c(OC)c1OC -1.71%
COc1ccc(C(=O)NCC2CCCO2)cc1S(=O)(=O)NCc1ccc(Cl)cc1 (stereo unspecified) -6%
COc1ccc([C@H]2N[C@]3(CCCN(CC4CCCCC4)C3=O)[C@H]3C(=O)N(C)C(=O)[C@@H]23)cc1 -4.49%
O=C1[C@@H]2C(Cc3ccc(O)cc3)NC3(C(=O)Nc4ccc(F)cc43)[C@@H]2C(=O)N1c1ccc(F)cc1 (stereo partly specified) -1.38%

activation, active:
S=c1[nH]nc2c3c4c(sc3ncn12)CCCC4 12.9%
COc1ccccc1-n1cn[nH]c1=S 9.25%
NC1=CC(=O)C(=O)c2cccnc21 15.2%
O=C(Cc1ccc(NC(=O)C2CCCN(C(=O)C3CCCCC3)C2)cc1)Nc1cccc(C(=O)N2CCCCC2)c1 (stereo unspecified) 8.7%
O=c1c2cc(Br)ccc2nc(-c2cccc(Cl)c2)n1O 8.68%
CC(C)(C)C(=O)CCN1C(=O)C2(OCCO2)c2ccccc21 10.5%
CSCCC1NC(=O)N(CC(=O)Nc2cccc(S(=O)(=O)N3CCCCCC3)c2)C1=O (stereo unspecified) 15.5%
COC(=O)CN1C(=O)C(O)=C(C(C)=O)C1c1ccc([N+](=O)[O-])cc1 (stereo unspecified) 8.27%
O=C(NCc1ccccc1)C1c2ccccc2OCC(=O)N1C1CC1 (stereo unspecified) 8.21%
